# Source: PubChem
# ELG1 DNA repair = inhibitors of ELG1-dependent DNA repair in HEK293T cells; 2.3% of 330,000 active; Potency, µM (top dose mostly 46.1 µM), most hits filed as inhibitors; HEK293T ELG1-luciferase reporter, luminescence, 16 h; DNA damage induced by 5-fluorouridine; further: nearly all actives have a fitted effect of over 55% in size
#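 Reporter activity after DNA damage by 5-fluorouridine is monitored. Compound-treated cells incubate 16 hr at 37 °C, then ONE-Glo is added for 30 min before luminescence reading.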
# Rab9 promoter act = activators of Rab9 promoter. Huh7 Rab9 promoter-luciferase reporter, luminescence, 24 h. Potency, µM (highest dose often 9.22 µM), actives largely listed as activators. 2.8% of 320,000 active. AID 485297; further: nearly all actives have a fitted effect of over 60% in size
#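 Huh7 reporter line, Rab9 promoter upstream of luciferase. Compound exposure 24 h at 37 °C in reduced-serum medium with 10% FBS. Read-out: luminescence.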
# ELG1 genotoxic = genotoxicity induction in ELG1-luciferase HEK293T cells. Potency, µM (highest dose often 46 µM), actives largely listed as activators. HEK293T ELG1-luciferase reporter, luminescence, 16 h. 1.3% of 330,000 active; further: nearly all actives have a fitted effect of over 60% in size
#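 Reporter readout depends on ELG1 protein level, which increases with genetic stress. After 16 hr compound exposure at 37 °C, luciferase activity was quantified using ONE-Glo.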
# FLuc modulator = counter-screen for miR-21 project: firefly luciferase inhibitors or activators. purified FLuc, Km substrates, luminescence inhibition. Potency, µM (highest dose often 57.5 µM), most hits filed as inhibitors. 6.9% of 360,000 active. AID 588342; further: nearly all actives have a fitted effect of over 55% in size
# Target sequence (P08659 whole entry, looked up): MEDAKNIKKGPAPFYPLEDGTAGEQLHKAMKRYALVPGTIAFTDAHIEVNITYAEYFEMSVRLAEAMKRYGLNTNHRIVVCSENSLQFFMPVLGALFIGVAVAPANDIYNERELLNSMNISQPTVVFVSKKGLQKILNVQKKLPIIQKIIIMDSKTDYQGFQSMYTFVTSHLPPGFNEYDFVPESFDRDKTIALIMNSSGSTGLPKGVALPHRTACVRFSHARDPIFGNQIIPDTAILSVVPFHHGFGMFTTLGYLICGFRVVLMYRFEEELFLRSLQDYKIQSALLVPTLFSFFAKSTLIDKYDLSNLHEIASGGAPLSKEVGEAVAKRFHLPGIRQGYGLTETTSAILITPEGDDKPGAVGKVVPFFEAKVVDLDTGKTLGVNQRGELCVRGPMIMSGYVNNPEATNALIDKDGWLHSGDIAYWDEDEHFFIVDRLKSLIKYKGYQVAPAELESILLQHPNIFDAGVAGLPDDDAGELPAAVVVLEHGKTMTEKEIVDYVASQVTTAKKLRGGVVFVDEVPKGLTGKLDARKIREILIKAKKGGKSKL
#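 Biochemical qHTS of compounds, final roughly 60 µM downward over six points, against 10 nM purified firefly luciferase using Km concentrations of substrates (10 uM D-luciferin, 10 uM ATP) in Tris acetate pH 7.5 buffer; luminescence output.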
# SMN2 splice enh = SMN2 splice variant enhancement | 2.8% of 210,000 active | Potency, µM (highest dose often 46.1 µM), most hits filed as activators | HEK293 SMN2-luciferase splicing reporter, luminescence, 30-36 h; further: nearly all actives have a fitted effect of over 55% in size
#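 HEK293 cells carry an SMN2 […]–luciferase reporter in which exon 7 inclusion puts luciferase in frame. Cells were plated 10-12 h before compound addition, then incubated 30-36 h at 37C. ONE-Glo luminescence was read; sodium butyrate at 4.5 mM final served as control.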
# NPC1 promoter act = activators of NPC1 promoter; 2.4% of 320,000 active; Huh7 NPC1 promoter luciferase reporter, 24 h; Potency, µM (titrated, usually from 9.22 µM), hits mostly activators; further: nearly all actives have a fitted effect of over 60% in size
#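 Stably transfected Huh7 (NPC1 promoter→luciferase), 1500 cells/well in Opti-MEM + 10% FBS, 2 h settle, then compound 24 h at 37 °C. Luminescence after 10 min with Amplite reagent.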
# Numbers stand for hits; . = inactive; ? = inconclusive; / = no result shown; [ ] = another dose, or the depositor's remark. Rows were chosen to be rich in hits. Some 9.2% of all compounds tested hit in one or more screens of this group. The call rests on the fitted dose curve; in most records, active means well fitted curve in the direction sought with a large enough effect; inconclusive means small, poorly fitted or top-dose-only effect, or another doubt; inactive means no such curve, though single readings can be large; an effect the other way counts as inactive or inconclusive.
SMILES,ELG1 DNA repair,Rab9 promoter act,ELG1 genotoxic,FLuc modulator,SMN2 splice enh,NPC1 promoter act
CCOc1ccc(Nc2nc(-c3cccc(Cl)c3)c3c(n2)-c2ccccc2OC3)cc1,/,/,/,12µM,/,/
CC(=O)N1CCC(=NNc2nc3ccccc3s2)CC1,?,4µM,.,17µM,.,.
O=C(Nc1ccccc1F)C(=O)c1cn(CC(=O)N2CCCCC2)c2ccccc12,.,.,.,5.4µM,?,.
O=C(Nc1ccccc1-c1nnc(SCc2ccccc2)o1)c1ccccc1,.,.,.,.,.,.
CC(C)(C)C(=O)Nc1nnc(SCc2cccc(F)c2)s1,?,2µM,.,19µM,?,?
Cc1ccc(C(=O)c2coc3ccc(O)c(Cl)c23)cc1,?,.,?,19µM,.,.
CCc1nnc(NC(=O)CSc2ccc(-c3ccc(C)cc3)nn2)s1,?,?,?,2.39µM,?,?
CC(C)(C)C1CCC(OC(=O)CN2CCCCC2)CC1 (stereo unspecified),.,.,.,19µM,/,.
COc1ccc(/C=C/C(=O)N2CCC(c3nc4ccccc4o3)CC2)cc1OC,/,/,/,.,/,/
O=C1c2ccccc2C(=O)c2c(Nc3ccc4c5c(cccc35)C(=O)c3ccccc3-4)cccc21,/,/,/,/,.[9.22 µM],/
O=C(N/N=C/C=C/c1ccccc1)c1ccccc1Br,?,.,.,?,.,.
COc1cccc(NC(=O)Nc2ccc(C)c(Cl)c2)c1,?,2.8µM,?,2.7µM,13µM,?
CC(C)C/C=C1\CCc2c([nH]c3ccccc23)C1=O,?,2.8µM,?,?,/,.
CCc1cc(C(=O)Cc2nc3ccccc3s2)c(O)cc1OCC(=O)O,.,.,.,21µM,/,.
COc1ccc(-c2cc(C(=O)NCc3cccs3)no2)cc1,?,4.5µM,?,?,/,2.5µM
COc1ccc(-c2nc(-c3ccccc3)c(-c3ccc(F)cc3)[nH]2)c(OC)c1C,/,/,/,.,.,/
O=C1c2ccccc2C(=O)N1/N=C/c1ccc(O)c(O)c1O,.,.,.,17µM,/,.
Cn1nc(C(F)(F)F)c(C#N)c1N1CCN(c2ccccc2)CC1,9.2µM,.,.,.,.,.
O=C(CN1C(=O)NC2(CCCC2)C1=O)Nc1nc2ccccc2s1,.,.,.,?,/,.
Cc1ccc2oc(-c3cccc(NC(=O)/C=C/c4cccc([N+](=O)[O-])c4)c3C)nc2c1,?,4.5µM,.,3.4µM,13µM,?
O=C(NNC(=O)c1cc2ccccc2o1)c1ccc(F)cc1,?,.,.,17µM,/,.
O=c1oc(Nc2cccc(F)c2)nc2ccccc12,?,2.2µM,18µM,?,?,2.2µM
Cc1ccc(NC(=O)CCNC(=O)c2ccccc2Cl)cc1S(=O)(=O)N1CCOCC1,?,.,.,.,/,.
COCCNC(=O)C(=O)Nc1ccc(Br)cc1,?,?,?,?,11µM,?
Cc1ccc(SCc2ccc(C(=O)Nc3nccs3)o2)cc1,?,?,.,15.1µM,/,?
SMILES,ELG1 DNA repair,Rab9 promoter act,ELG1 genotoxic,FLuc modulator,SMN2 splice enh,NPC1 promoter act
CN(CC(=O)Nc1ccc(Cl)c(C(F)(F)F)c1)C(=O)CCCNC(=O)c1ccc(Cl)cc1,.,.,.,19µM,/,.
COc1cccc(C(=O)NCC2CCCN2S(=O)(=O)c2ccccc2)c1 (stereo unspecified),.,.,.,.,/,.
CCOc1ccc(CN(C)C(=O)CCc2ccc(S(=O)(=O)N3CCCCCC3)cc2)cc1,7.94µM,.,.,.,/,.
Cc1ccc(NC(=S)N/C(=N/S(=O)(=O)c2ccccc2)c2ccccc2)cc1,?,.,23µM,11µM,.,.
Cc1ccc(NC(=S)NC(=O)Cc2ccccc2)c(O)c1,.,.,.,15.1µM,/,.
CCOc1ccc2[nH]c3c(NCCc4ccc(OC)c(OC)c4)ncnc3c2c1,20.6µM,.,.,.,/,.
O=C(Nc1nc(-c2cc(F)ccc2F)cs1)c1ccccn1,.,.,.,?,.,.
O=C(O)CSc1ncnc2sc(-c3ccccc3)cc12,.,.,.,13µM,.,.
Cc1ccc(C(=O)/C=C/c2cn(CC(O)CN3CCOCC3)c3ccccc23)cc1 (stereo unspecified),.,.,.,?,.,.
CC(=O)Nc1ccc2oc(C)nc2c1,.,.,.,.,/,.
COc1cc(/C=N/NC(=O)C(=O)/C=C2\NC3(CCCC3)Cc3ccccc32)ccc1O,23.1µM,.,.,.,?,.
Nc1nc(Nc2cccc(F)c2)nc2ccccc12,?,2.2µM,?,5.4µM,?,1.3µM
Oc1ccccc1C1CC(c2cccs2)=NC(c2ccc(Cl)cc2)N1 (stereo unspecified),.,?,.,?,/,.
Cc1cccc(NC(=O)c2ccccc2O)c1C,?,?,.,13.5µM,.,?
CCCCOc1ccc(S(=O)(=O)Nc2cccnc2)cc1,.,.,.,.,.,.
CC(C)c1ccc2oc(-c3ccc(Cl)c(NC(=O)Cc4ccccc4)c3)nc2c1,/,/,/,4.3µM,.,/
COc1ccccc1NC(=O)Nc1ccc(Br)cn1,.,.,.,.,.,.
COc1ccc(-c2csc(Nc3ccccn3)n2)cc1OC,?,2µM,2.31µM,6.75µM,/,1.78µM
Cc1cccc(NC(=O)c2nc[nH]c2C(=O)N2CCN(C(=O)OC(C)(C)C)CC2)c1,.,.,.,.,/,.
CCCn1c(N)c(C(=O)NS(=O)(=O)c2ccc(C)cc2)c(=O)n(C)c1=O,10µM,.,.,.,.,.
O=C(N/N=C/c1ccc2nccnc2c1)c1ccncc1,.,.,.,?,/,.
COc1ccc(NC(=O)Cn2c(SCc3cc(C)ccc3C)nc3ccncc32)c(OC)c1OC,/,/,/,.,.,/
CCCCN(C)CCC(=O)Nc1ccc2c(c1)CCC2,15µM,.,.,.,/,.
COc1ccc(-n2ncc3c2ncn2nc(-c4ccc(OC)c(OC)c4)nc32)cc1,/,/,/,.,.,/
Cc1ccc(CNC(=O)c2c(-c3cccc(Br)c3)noc2C)o1,/,/,/,.,/,/
CN(C)c1ccc(CNC(=O)c2cnc3sc(N4CCCC4)nn3c2=O)cc1,/,/,/,.,/,/
CCOc1ncccc1C(=O)Nc1ccc2c(c1)OCCCO2,.,.,.,?,/,.
